# Data published in PubChem BioAssay (NCATS).
# Where “and” joins values, the source holds several entries; their conditions need not be identical. Equal entries are not always repeated. Inconclusive results are not listed. A call without a number means that no potency is given here. Calls of active or inactive are those of the source. Unless noted, the call rests on the fitted dose curve; in most records, active means well fitted curve in the direction sought with a large enough effect; inconclusive means small, poorly fitted or top-dose-only effect, or another doubt; inactive means no such curve, though single readings can be large; an effect the other way counts as inactive or inconclusive.
# Legend:
# [1] = Cell Viability - Hek293 (AID 427;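 active means compounds whose dose-response curve shows a full or clear partial loss of cell viability, called from curve shape rather than a numeric limit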;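 further: potency means the concentration at half of the fitted maximal effect; cells exposed to compound for 40 hours at 37 °C before reading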); settings: qHTS
# Procedure, shortened: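 HEK293 cells in complete medium were exposed to compound for 40 hr at 37 °C, then cellular ATP was read by CellTiter-Glo luminescence. Data were normalized to DMSO (basal) and 100 uM tamoxifen (100% inhibition), and AC50 came from Hill fits.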
# [2] = Cell Viability - N2a (AID 540); settings: N2a mouse neuroblastoma cell viability; activity change, negative = cytotoxicity: at 92.2 µM (top of the series); further: nearly all actives have a fitted effect of over 45% in size
# Procedure, shortened: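 Luminescent ATP signal (CellTiter-Glo, 20 min at room temperature) served as the viability read-out after N2a cells were treated with compounds for 40 hours at 37 °C. Concentration-response data were fitted to the Hill equation for AC50.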
# [3] = Cell Viability - SH-SY5Y (AID 544); settings: SH-SY5Y neuroblastoma cell viability; viability change, negative = cytotoxic: at 92.2 µM (top of the series); further: nearly all actives have a fitted effect of over 55% in size
# Procedure, shortened: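 Luminescent ATP read-out (CellTiter-Glo) measures loss of viable SH-SY5Y neuroblastoma cells after 40 hr compound exposure at 37 °C. AC50 values derive from standard Hill modelling of qHTS concentration-response data.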
# [4] = Cellular Toxicity (caspase-3) SHSY5Y (AID 657); settings: SH-SY5Y caspase-3 activation, DMSO zero, 10 µM staurosporine = 100%; series mostly up to 91.7 µM
# Procedure, shortened: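 Luminescent caspase-3/7 readout (aminoluciferin release) in SH-SY5Y cells after 16 h compound exposure in complete medium. Activity scaled between DMSO basal and 10 uM staurosporine as 100%; concentration-response fitted to Hill equation for AC50.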
# [5] = Cellular Toxicity (caspase-3) Mesangial (AID 660); settings: mesangial cells, normalized: DMSO 0%, 100 µM tamoxifen 100%; series mostly up to 91.7 µM;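 further: combined caspase 3 and 7 activity read by Caspase-Glo luminescence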
# Procedure, shortened: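 Mesangial cells, 1000/well, 5 h settle at 37 °C; compound 16 h, 37 °C; Caspase-Glo 3/7 reagent 20 min RT; luminescence. Norm.: DMSO = 0%, tamoxifen 100 uM = 100%. AC50, Hill fit.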
# [6] = Cellular Toxicity (caspase-3) NIH 3T3 (AID 666); settings: NIH 3T3 caspase-3 activation, apoptosis/toxicity; series mostly up to 92.2 µM;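 further: caspase signal read after 16 h compound exposure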; further: potency means the concentration at half of the fitted maximal effect
# Procedure, shortened: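 Luminescence from aminoluciferin released by caspase-3/7 cleavage of a peptide substrate served as read-out. Mouse fibroblast NIH 3T3 cells were exposed to compounds over a concentration range for 16 hours, and AC50 values came from standard Hill modelling.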
# [7] = Cell Viability - LYMP2-001 (AID 921); settings: LYMP2-001 lymphoblastoid cell viability; series mostly up to 92.2 µM;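 further: cells exposed to compound for 24 h at 37 °C; nearly all actives have a fitted effect of over 70% in size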
# Procedure, shortened: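 CellTiter-Glo luminescence (intracellular ATP) after 24 hr compound exposure at 37 C, 2500 lymphoblastoid cells/well in complete medium. AC50 fitted with standard Hill equation; tetraoctylammonium bromide positive control.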
# [8] = MultiTox-Fluor Cytotoxicity Assay - LYMP1-002 - Dead Cells (AID 960); settings: LYMP1-002 lymphoblastoid cells, dead-cell protease fluorescence; series mostly up to 46.1 µM; further: nearly all actives have a fitted effect of over 60% in size
# Procedure, shortened: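 LYMP1-002 cells 2500/well; 5 hr 37 C pre-incubation; compound 16 hr 37 C; MultiTox-Fluor reagent 60 min RT; dead-cell fluor Ex/Em 485/520. Norm. to DMSO (0%) vs 15 uM tetraoctylammonium bromide (100%); Hill AC50.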
# [9] = Cell Viability - LYMP2-006 (AID 978); settings: LYMP2-006 lymphoblastoid cell viability, qHTS; series mostly up to 92.2 µM;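 further: cells exposed to compound for 24 hours; nearly all actives have a fitted effect of over 60% in size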
# Procedure, shortened: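 qHTS, 1536-well; 2500 cells/well, 5 hr 37 C; cpd 24 hr 37 C; CellTiter-Glo 30 min RT; luminescence. Tetraoctylammonium bromide pos. ctrl. AC50 via Hill eqn.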
# [10] = target: Vitamin D3 receptor (Homo sapiens) (UniProt P11473); assay: qHTS assay for small molecule antagonists of vitamin D receptor signaling (AID 588541; calls by dose curve;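 further: receptor activated by calcitriol during compound treatment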); settings: HEK293T VDR-UAS-bla, beta-lactamase ratio, antagonist mode; series mostly up to 76.7 µM
# Procedure, shortened: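 VDR-UAS-bla HEK293T cells in 2% charcoal-stripped FBS were stimulated with 1-alpha,25-dihydroxyvitamin D3 (3 nM final) plus compound for 16 h at 37 C. The beta-lactamase CCF4 readout was normalized to 50 nM agonist and DMSO, and Hill fits gave IC50.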
# [11] = qHTS assay for small molecule agonists of retinoid X receptor alpha signaling (AID 588544; calls by dose curve); settings: HEK293T RXRa-UAS-bla, beta-lactamase reporter, 18 h; 530 nm emission
# [12] = target: Retinoic acid receptor RXR-alpha (Homo sapiens) (UniProt P19793); assay: as above; settings: HEK293T RXRa-UAS-bla, beta-lactamase reporter, 18 h; series mostly up to 76.7 µM
# [13] = target: Thyroid hormone receptor beta (Homo sapiens) (UniProt P10828); assay: qHTS assay for small molecule antagonists of thyroid hormone receptor beta signaling (AID 588547; active means well fitted inhibition curve with a large enough effect in the signal ratio, with a control signal flat, not every such curve was filed as active; the % refers to the signal ratio;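 further: cells stimulated with 0.4 nM T3 agonist during compound exposure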); settings: TR-UAS-bla HEK293, beta-lactamase ratio, antagonist mode, 18 h
# Procedure, shortened: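 TR-UAS-bla GripTite HEK293 cells in 2% charcoal/dextran FBS medium; compounds 0.59 nM to 92 uM with T3 at 0.4nM final, 18 h at 37 C. Beta-lactamase read by CCF4 fluorescence (460/530 nm); Hill fits gave IC50 and efficacy.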
# [14] = target: Nuclear receptor ROR-gamma (Homo sapiens) (UniProt P51449); assay: qHTS assay for small molecule antagonists of the retinoid-related orphan receptor gamma (ROR-gamma) signaling pathway (AID 651802); settings: ROR-gamma antagonist cell reporter assay; series mostly up to 92.2 µM;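 further: CHO cells with doxycycline-induced ROR-gamma expression; luciferase reporter luminescence driven by ROR response element; nearly all actives have a fitted effect of over 60% in size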
# Procedure, shortened: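 CHO, TET-inducible ROR + RORE-LUC reporter, 1536-well qHTS. Compound pinned, doxycycline added, 16hr 37C/5% CO2. ONE-Glo, 30 min RT, luminescence; signal drop scored as antagonism.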
# [15] = qHTS assay for small molecule agonists of the antioxidant response element (ARE) signaling pathway measured by Nrf2-dependant transcriptional activity - cell viability counter screen (AID 720653; active means well fitted curve in the direction sought with a large enough effect in the repeat runs; an effect the other way counts as inactive or inconclusive); settings: ARE-bla HepG2 viability, CellTiter-Glo ATP luminescence, 16 h; stronger effect = lower value
# Procedure, shortened: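 ARE-bla HepG2 cells treated with compounds for 16 h at 37C; this counter screen measures viability as intracellular ATP by CellTiter-Glo luminescence after 30 min at room temperature.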
# [16] = qHTS assay for cell viability of HEK293 cells (AID 743288); settings: ATP luminescence (CellTiter-Glo), 18 h, stronger effect = lower value; further: nearly all actives have a fitted effect of over 50% in size
# Procedure, shortened: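 Environmental chemicals tested in qHTS format against parental HEK293 cells; 18 h treatment, 37 C; read-out ATP luminescence (CellTiter-Glo), 30 min RT development.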
# [17] = Cellular Toxicity (caspase-3) H-4-II-E (AID 663); settings: H-4-II-E rat hepatoma; Potency: caspase-3 activation; series mostly up to 92.2 µM;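 further: cells exposed to compound for 16 hr before readout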
# Procedure, shortened: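 Rat hepatoma H-4-II-E cells (1500/well) plated 5 hr, then exposed to compound titrations for 16 hr at 37 °C. Caspase-Glo 3/7 luminescence read after 20 min at RT; data normalized to DMSO and 100 uM tamoxifen, AC50 from Hill fits.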
# [18] = Cell Viability - LYMP2-009 (AID 968); settings: LYMP2-009 lymphoblastoid cell viability; series mostly up to 92.2 µM;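 further: cells exposed to compound for 24 h at 37 °C; nearly all actives have a fitted effect of over 55% in size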
# [19] = qHTS assay for small molecule disruptors of the mitochondrial membrane potential - 1 hr assay (AID 651754; calls by dose curve; further: nearly all actives have a fitted effect of over 35% in size; further: potency means the concentration at half of the fitted maximal effect); settings: series mostly up to 92.2 µM
# Procedure, shortened: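 HepG2, 2,000 cells/well, overnight attachment; cpd or DMSO 1 hr, 37C/5% CO2; Mito-MPS dye 30 min, 37C; fluorescence monomer (490/535) and aggregate (540/590).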
# [20] = qHTS assay for small molecule disruptors of the mitochondrial membrane potential - 5 hr assay (AID 651755; calls by dose curve; further: nearly all actives have a fitted effect of over 40% in size; further: potency means the concentration at half of the fitted maximal effect); settings: JC-1-type ratio dye; series mostly up to 92.2 µM
# Procedure, shortened: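 HepG2 cells (2,000/well), attached overnight, exposed to compound 5 hr at 37C, then Mito-MPS dye 30 min. Fluorescence read for monomers (490/535 nm) and aggregates (540/590 nm).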
# Chain of Vitamin D3 receptor (Homo sapiens) (P11473 whole entry, looked up): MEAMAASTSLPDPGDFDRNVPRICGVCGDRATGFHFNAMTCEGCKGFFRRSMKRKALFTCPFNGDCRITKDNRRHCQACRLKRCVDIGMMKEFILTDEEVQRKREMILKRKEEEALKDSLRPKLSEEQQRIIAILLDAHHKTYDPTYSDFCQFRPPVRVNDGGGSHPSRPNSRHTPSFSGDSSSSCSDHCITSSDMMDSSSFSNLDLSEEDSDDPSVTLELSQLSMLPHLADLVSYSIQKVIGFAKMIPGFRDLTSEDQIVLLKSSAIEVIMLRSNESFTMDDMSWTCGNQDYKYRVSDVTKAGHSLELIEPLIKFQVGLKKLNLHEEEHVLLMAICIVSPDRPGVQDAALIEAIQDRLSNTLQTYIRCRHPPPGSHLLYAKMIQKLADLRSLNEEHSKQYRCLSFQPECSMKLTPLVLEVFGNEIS
# Chain of Nuclear receptor ROR-gamma (Homo sapiens) (P51449 whole entry, looked up): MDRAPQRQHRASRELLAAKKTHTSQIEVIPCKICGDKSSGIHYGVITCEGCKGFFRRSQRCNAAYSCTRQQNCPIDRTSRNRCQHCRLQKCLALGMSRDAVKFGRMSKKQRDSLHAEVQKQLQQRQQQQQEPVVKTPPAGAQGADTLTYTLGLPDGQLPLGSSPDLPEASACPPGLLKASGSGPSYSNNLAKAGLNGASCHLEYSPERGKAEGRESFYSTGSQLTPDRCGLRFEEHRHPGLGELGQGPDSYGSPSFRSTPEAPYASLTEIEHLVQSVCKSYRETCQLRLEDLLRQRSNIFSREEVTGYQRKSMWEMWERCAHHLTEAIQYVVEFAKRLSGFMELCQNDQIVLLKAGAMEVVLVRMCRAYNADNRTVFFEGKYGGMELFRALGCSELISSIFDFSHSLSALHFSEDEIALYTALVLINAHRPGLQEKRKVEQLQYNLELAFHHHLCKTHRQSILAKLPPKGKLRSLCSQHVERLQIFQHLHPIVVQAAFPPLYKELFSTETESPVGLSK
# Chain of Retinoic acid receptor RXR-alpha (Homo sapiens) (P19793 whole entry, looked up): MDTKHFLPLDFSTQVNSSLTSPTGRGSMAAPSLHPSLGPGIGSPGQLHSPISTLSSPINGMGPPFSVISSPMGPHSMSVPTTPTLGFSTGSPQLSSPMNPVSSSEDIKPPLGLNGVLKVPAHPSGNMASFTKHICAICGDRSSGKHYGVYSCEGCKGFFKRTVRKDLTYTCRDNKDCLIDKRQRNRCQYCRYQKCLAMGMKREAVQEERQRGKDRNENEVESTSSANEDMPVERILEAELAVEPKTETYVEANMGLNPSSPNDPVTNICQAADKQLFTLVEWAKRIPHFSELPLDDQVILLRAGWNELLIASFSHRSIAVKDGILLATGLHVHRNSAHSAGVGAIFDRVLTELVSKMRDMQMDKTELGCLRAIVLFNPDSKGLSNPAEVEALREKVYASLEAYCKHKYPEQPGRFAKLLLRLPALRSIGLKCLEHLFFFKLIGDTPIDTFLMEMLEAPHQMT
# Chain of Thyroid hormone receptor beta (Homo sapiens) (P10828 whole entry, looked up): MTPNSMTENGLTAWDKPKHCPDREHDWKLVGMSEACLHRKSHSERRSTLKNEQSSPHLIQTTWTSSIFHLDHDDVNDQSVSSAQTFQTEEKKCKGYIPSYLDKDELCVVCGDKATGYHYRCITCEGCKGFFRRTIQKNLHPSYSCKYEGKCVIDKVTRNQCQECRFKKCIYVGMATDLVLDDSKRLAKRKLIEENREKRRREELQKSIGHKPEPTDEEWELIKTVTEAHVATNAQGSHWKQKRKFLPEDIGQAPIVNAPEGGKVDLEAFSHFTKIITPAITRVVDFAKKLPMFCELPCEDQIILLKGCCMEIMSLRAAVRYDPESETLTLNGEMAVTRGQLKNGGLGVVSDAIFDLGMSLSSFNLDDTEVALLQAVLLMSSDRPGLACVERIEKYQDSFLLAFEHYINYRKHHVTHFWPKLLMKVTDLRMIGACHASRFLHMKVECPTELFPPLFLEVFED
compound,measurement,setting,value
CC(C)[N+](=O)[O-],Potency,[1],> 92 µM (inactive)
same,Potency,[2],inactive
same,Potency,[3],inactive
same,outcome,[4],inactive
same,outcome,[5],inactive
same,Potency,[6],inactive
same,Potency,[7],inactive
same,Potency,[8],inactive
same,Potency,[9],inactive
same,outcome,[10],inactive
same,max response,[11],5.89%
same,outcome,[12],inactive
same,activity change % (negative = inhibition),[13],5.36% (inactive)
same,Potency,[14],inactive
same,max response,[15],1.53% (inactive)
same,max response,[16],-8.31% (inactive)
O=[N+]([O-])c1c(Cl)c(Cl)c(Cl)c(Cl)c1Cl,Potency,[2],inactive
same,Potency,[3],inactive
same,outcome,[5],inactive
same,Potency,[17],inactive
same,Potency,[6],31.6 µM (active)
same,Potency,[7],inactive
same,Potency,[18],inactive
same,Potency,[9],inactive
same,outcome,[10],inactive
same,max response,[11],-0.246% and 22.3%
same,outcome,[12],inactive
same,activity change % (negative = inhibition),[13],14.8% (inactive)
same,Potency,[19],inactive
same,Potency,[20],inactive
same,Potency,[14],inactive
same,max response,[15],-5.67% (inactive) and 10.2% (inactive)
same,max response,[16],-12.6% (inactive) and -27.3% (inactive)
CN(C)c1ccc(N(C)C)cc1,Potency,[1],> 92 µM (inactive)
same,"viability change, negative = cytotoxic",[3],-98.2% (active)
same,outcome,[5],inactive
same,Potency,[17],inactive
same,Potency,[6],inactive
same,Potency,[8],inactive
same,max response,[11],-11.6%
same,outcome,[12],inactive
same,activity change % (negative = inhibition),[13],-0.335% (inactive)
same,Potency,[19],inactive
same,Potency,[20],inactive
same,Potency,[14],inactive
same,max response,[15],-11.4% (inactive)
same,max response,[16],-3.92% (inactive)
O=C(O)C(Br)CBr (stereo not drawn),Potency,[1],> 92 µM (inactive)
same,Potency,[2],inactive
same,outcome,[4],inactive
same,outcome,[5],inactive
same,Potency,[17],inactive
same,Potency,[6],inactive
same,Potency,[7],inactive
same,Potency,[8],inactive
same,Potency,[18],inactive
same,Potency,[9],inactive
same,max response,[11],10.3%
same,outcome,[12],inactive
same,activity change % (negative = inhibition),[13],10.8% (inactive)
same,Potency,[19],inactive
same,Potency,[20],inactive
same,Potency,[14],inactive
same,max response,[16],-8.07% (inactive)
Cc1cc(N=Nc2ccccc2C)ccc1N,Potency,[1],> 92 µM (inactive)
same,Potency,[2],inactive
same,outcome,[4],inactive
same,outcome,[5],inactive
same,Potency,[17],inactive
same,Potency,[6],inactive
same,Potency,[7],inactive
same,Potency,[18],inactive
same,Potency,[9],inactive
same,outcome,[10],inactive
same,activity change % (negative = inhibition),[13],-2.95% (inactive) and 5.44% (inactive)
same,Potency,[14],inactive
same,max response,[15],-2.89% (inactive) and 2.65% (inactive)
same,max response,[16],-13.3% (inactive) and -11.6% (inactive)
Cc1ccc2c(c1N)C(=O)c1ccccc1C2=O,Potency,[1],> 92 µM (inactive)
same,Potency,[3],inactive
same,outcome,[4],inactive
same,outcome,[5],inactive
same,Potency,[17],inactive
same,Potency,[7],inactive
same,Potency,[18],inactive
same,Potency,[9],inactive
same,max response,[11],-11.3% and 17.2%
same,outcome,[12],inactive
same,activity change % (negative = inhibition),[13],1.36% (inactive)
same,Potency,[19],2.66 µM (active)
same,Potency,[20],2.66 µM (active)
same,Potency,[14],inactive
same,max response,[15],-21.8% (inactive) and -21.2% (inactive)
Cc1cnc[nH]1,Potency,[1],> 92 µM (inactive)
same,Potency,[2],inactive
same,Potency,[3],inactive
same,outcome,[4],inactive
same,outcome,[5],inactive
same,Potency,[17],inactive
same,Potency,[6],inactive
same,Potency,[7],inactive
same,Potency,[8],inactive
same,Potency,[18],inactive
same,Potency,[9],inactive
same,outcome,[10],inactive
same,max response,[11],2.59%
same,outcome,[12],inactive
same,activity change % (negative = inhibition),[13],8% (inactive)
same,Potency,[19],inactive
same,Potency,[20],inactive
same,Potency,[14],inactive
same,max response,[15],-3.19% (inactive)
same,max response,[16],-9.96% (inactive)
CCCCCCCCCCCCCl,Potency,[1],> 92 µM (inactive)
same,Potency,[2],inactive
same,Potency,[3],inactive
same,outcome,[4],inactive
same,outcome,[5],inactive
same,Potency,[17],inactive
same,Potency,[6],inactive
same,Potency,[7],inactive
same,Potency,[8],inactive
same,max response,[11],-9.69%
same,outcome,[12],inactive
same,activity change % (negative = inhibition),[13],-6.1% (inactive)
same,Potency,[19],inactive
same,Potency,[20],inactive
same,max response,[15],-2.45% (inactive)
